PubChem BioAssay AID485284 (NMMLSC, 2010)
Potency and affinity values are given separately.

Test: inhibitors of CD8+ T cell–vesicle binding, dose response, mouse 2C CD8+ T cells, flow cytometry (AID 485284);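 also: drosophila derived vesicles carrying Ld MHC with QL9 peptide plus B7-1 and ICAM-1; vesicle binding seen as anti-B7-1 PE fluorescence on CD8 gated cells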
Conditions: 2C mouse CD8+ T cell-exosome binding; at 45 µM (top of the series)

Compound | binding remaining, % of control [%]
CCOC(=O)c1c(NC(=O)CN2C(=O)NC3(CCC(C)CC3)C2=O)sc(C)c1-c1ccc(C)cc1 (stereo not drawn) | 108
CCOC(=O)C1CCCN(c2cc(=O)n(-c3ccccc3Cl)c(=O)[nH]2)C1 (stereo not drawn) | 87.9
CCN1CCN(c2ccc(S(=O)(=O)N3CCOCC3)cc2NC(=O)/C=C/c2ccc(C)cc2)CC1 | 98.1
CCOC(=O)Nc1sc(C)c(C)c1C(N)=O | 103
CCOC(=O)c1cc2occc2n1CC(=O)NC1CCC(C)CC1 (stereo not drawn) | 77
CN1CCN(S(=O)(=O)c2cccc(C(=O)Nc3cc(C(F)(F)F)ccc3N3CCCCC3)c2)CC1 | 51.4
O=C(c1ccc(N2C(=O)C3CC=C(Cl)CC3C2=O)cc1)N1CCCCC1 (stereo not drawn) | 18.5
O=C(Nn1cnc2ccccc2c1=O)C1CCCCC1 | 106
COc1ccc(NC(=O)CSCC(=O)Nc2cccc(S(=O)(=O)N3CCCCCC3)c2)cc1 | 44.4
C[N+]1(C)CC2([N+](=O)[O-])CC=C(Oc3ccccc3)C([N+](=O)[O-])(C2)C1 (stereo not drawn) | 24.8
O=C(Nc1ncc([N+](=O)[O-])s1)c1cccs1 | 56.8
CCOC(=O)CSc1nnnn1-c1cc(OC)c(Cl)cc1OC | 136
CC(C)(C)Nc1nc2nonc2nc1NC(C)(C)C | 147
Cc1noc(C)c1C(=O)OC(C)C(=O)N1CCc2ccccc21 (stereo not drawn) | 96.2
Cc1cnc(C(=O)Nc2ccc(C)c(S(=O)(=O)N3CCCCC3)c2)cn1 | 114
Cc1ccc2oc(=O)c(/C=C(\O)c3sc(C)nc3C)nc2c1 | 119
O=C(NNC(=S)NC(=O)c1ccco1)c1ccc(F)cc1 | 159
CSc1cccc(NC(=O)CCCn2c(=O)c3cccn3c3cccnc32)c1 | 87.5
